Measurements as given in the supplement of paper PMC11732987, “Enantioselective OTUD7B fragment discovery through chemoproteomics screening and high-throughput optimisation” (Communications Chemistry, 2025).

Tests used:
Assay in all cases: log2 ratio of Biotin-Ahx-Ub-VS probe labelling (fragment/DMSO); higher = less target engagement (more negative = stronger competition), active = hit call of the paper (q ≤ 0.05, log2 ratio ≤ -1)
Settings in all cases: compound concentration: 200 uM; treatment time: 3 h
USP16 = USP16 (UniProt Q9Y5T5)
In short: (§1)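 Labelled DUBs were enriched with NeutrAvidin, digested with LysC and trypsin, and run by diaPASEF LC-MS/MS. The labelling used Biotin-Ahx-Ub-VS at 0.5 µM final for 1 h on HEK293T lysate (495 µg per sample) previously treated in triplicate with fragment at 200 µM or vehicle for 3 h. Values are average log2 fragment/vehicle ratios by unpaired t-test on global-median-normalised Spectronaut quantities of proteins with ≥2 unique peptides.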

USP19 = biological target: T1, USP19 (UniProt O94966)
T1 sequence (whole entry): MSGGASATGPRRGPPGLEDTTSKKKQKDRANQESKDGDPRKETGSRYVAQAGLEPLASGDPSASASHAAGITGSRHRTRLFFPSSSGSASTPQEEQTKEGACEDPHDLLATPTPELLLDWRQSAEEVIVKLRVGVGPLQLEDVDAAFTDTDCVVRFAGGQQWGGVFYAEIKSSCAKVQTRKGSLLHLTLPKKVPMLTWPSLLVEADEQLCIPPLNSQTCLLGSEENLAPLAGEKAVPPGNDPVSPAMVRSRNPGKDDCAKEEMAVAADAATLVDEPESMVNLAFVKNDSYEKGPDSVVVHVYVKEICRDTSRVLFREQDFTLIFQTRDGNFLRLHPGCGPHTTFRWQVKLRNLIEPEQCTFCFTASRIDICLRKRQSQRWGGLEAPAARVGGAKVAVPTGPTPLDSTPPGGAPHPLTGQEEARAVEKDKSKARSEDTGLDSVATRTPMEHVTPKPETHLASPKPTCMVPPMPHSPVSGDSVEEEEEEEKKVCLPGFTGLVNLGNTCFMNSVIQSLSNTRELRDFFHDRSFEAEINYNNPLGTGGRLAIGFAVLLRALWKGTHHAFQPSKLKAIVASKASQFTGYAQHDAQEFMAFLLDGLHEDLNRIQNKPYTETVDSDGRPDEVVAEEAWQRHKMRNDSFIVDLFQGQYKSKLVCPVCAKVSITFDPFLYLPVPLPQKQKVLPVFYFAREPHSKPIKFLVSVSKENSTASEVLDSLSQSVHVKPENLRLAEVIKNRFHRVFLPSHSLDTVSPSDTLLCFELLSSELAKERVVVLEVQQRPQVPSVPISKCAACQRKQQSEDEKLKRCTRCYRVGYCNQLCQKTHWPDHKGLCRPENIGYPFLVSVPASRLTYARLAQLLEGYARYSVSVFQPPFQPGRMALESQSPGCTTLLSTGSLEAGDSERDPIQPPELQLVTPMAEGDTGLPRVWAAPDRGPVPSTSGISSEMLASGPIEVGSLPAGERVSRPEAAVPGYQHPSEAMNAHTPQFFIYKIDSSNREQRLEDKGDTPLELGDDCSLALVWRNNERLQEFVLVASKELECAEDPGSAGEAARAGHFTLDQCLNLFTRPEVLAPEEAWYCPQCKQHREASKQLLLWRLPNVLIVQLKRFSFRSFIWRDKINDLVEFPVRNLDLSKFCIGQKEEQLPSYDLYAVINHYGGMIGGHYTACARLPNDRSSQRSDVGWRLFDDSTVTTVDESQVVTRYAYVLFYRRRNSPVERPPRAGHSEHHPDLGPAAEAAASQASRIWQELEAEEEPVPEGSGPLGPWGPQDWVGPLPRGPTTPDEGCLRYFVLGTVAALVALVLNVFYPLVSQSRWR
In short: as §1

USP24 = USP24 (UniProt Q9UPU5)
In short: as §1

USP25 = biological target: T2, USP25 (UniProt Q9UHP3)
T2 sequence (whole entry): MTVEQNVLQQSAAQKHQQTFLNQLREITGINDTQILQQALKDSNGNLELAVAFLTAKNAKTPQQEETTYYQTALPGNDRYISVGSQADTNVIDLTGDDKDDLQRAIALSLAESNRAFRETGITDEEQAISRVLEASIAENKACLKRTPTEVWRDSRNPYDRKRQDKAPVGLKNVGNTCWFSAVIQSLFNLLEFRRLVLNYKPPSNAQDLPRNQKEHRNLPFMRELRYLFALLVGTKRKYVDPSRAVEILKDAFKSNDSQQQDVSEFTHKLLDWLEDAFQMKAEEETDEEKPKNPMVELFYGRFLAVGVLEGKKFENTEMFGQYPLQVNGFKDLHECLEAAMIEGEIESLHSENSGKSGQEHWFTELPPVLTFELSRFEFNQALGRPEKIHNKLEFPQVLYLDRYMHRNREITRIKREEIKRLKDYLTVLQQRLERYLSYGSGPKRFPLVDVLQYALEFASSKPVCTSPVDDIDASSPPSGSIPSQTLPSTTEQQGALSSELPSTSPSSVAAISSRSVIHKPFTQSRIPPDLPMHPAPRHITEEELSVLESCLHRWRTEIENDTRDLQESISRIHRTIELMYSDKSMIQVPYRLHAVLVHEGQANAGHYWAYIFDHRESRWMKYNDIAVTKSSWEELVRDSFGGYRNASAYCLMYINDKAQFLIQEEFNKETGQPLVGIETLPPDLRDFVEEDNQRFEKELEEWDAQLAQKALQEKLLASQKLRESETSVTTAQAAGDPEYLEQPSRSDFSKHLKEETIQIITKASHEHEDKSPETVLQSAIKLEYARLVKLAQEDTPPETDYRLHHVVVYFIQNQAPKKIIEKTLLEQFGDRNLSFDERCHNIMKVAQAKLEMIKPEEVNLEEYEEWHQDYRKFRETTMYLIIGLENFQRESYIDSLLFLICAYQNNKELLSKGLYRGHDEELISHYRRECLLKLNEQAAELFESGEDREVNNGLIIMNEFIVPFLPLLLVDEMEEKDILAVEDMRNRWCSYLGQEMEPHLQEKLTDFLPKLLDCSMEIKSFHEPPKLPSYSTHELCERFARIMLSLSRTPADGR
In short: as §1

USP28 = biological target: T3, USP28 (UniProt Q96RU2)
T3 sequence (whole entry): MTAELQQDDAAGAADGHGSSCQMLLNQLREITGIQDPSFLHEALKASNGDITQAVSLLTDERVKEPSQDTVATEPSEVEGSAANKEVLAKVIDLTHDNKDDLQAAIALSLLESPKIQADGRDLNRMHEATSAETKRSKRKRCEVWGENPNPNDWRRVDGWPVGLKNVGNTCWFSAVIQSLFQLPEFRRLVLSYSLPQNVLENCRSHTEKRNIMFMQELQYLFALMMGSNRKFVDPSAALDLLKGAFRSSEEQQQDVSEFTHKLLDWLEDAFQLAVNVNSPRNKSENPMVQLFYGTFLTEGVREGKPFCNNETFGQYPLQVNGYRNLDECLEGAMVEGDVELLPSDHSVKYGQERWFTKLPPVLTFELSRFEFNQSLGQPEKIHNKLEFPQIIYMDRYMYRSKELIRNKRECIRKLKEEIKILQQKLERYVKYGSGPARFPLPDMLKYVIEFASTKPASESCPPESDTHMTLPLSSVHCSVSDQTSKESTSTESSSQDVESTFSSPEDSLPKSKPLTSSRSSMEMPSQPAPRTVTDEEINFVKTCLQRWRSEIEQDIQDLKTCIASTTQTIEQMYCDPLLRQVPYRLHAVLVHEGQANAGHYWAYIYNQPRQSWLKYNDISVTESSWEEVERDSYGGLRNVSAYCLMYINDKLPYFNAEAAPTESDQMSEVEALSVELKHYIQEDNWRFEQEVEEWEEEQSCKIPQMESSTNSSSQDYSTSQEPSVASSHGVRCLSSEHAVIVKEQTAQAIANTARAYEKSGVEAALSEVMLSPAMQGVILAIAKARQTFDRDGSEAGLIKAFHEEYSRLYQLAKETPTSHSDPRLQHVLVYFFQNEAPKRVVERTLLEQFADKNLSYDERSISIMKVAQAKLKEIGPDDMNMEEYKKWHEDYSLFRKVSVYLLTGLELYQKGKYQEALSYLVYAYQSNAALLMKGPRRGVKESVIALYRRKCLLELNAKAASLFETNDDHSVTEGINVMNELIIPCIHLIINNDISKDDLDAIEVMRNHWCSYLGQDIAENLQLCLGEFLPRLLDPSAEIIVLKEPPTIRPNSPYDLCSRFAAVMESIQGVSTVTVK
In short: as §1

Measured: log2 ratio of Biotin-Ahx-Ub-VS probe labelling

Sequence of USP16 (Q9Y5T5 whole entry, looked up, the tested form may be a part): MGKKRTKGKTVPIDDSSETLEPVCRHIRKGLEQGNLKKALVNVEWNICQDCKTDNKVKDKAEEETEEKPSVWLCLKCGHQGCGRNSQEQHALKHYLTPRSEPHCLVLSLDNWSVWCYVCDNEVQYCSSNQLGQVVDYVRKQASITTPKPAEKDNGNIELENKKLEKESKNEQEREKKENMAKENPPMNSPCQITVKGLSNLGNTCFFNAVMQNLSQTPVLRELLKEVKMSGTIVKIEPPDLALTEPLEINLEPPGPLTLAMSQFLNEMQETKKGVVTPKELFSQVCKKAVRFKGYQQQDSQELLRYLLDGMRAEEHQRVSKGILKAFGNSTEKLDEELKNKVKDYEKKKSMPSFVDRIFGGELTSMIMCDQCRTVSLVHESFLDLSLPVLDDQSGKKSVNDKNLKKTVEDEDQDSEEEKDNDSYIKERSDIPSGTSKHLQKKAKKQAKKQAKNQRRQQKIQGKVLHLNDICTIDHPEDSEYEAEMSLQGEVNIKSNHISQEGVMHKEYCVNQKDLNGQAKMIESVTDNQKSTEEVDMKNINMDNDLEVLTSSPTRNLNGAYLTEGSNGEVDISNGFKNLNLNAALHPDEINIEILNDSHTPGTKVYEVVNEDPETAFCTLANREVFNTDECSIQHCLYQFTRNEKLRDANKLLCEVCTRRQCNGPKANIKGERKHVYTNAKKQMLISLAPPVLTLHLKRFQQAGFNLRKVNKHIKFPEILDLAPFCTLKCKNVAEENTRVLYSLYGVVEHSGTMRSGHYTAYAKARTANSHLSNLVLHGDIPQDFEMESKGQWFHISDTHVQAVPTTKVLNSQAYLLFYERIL
Sequence of USP24 (Q9UPU5 whole entry): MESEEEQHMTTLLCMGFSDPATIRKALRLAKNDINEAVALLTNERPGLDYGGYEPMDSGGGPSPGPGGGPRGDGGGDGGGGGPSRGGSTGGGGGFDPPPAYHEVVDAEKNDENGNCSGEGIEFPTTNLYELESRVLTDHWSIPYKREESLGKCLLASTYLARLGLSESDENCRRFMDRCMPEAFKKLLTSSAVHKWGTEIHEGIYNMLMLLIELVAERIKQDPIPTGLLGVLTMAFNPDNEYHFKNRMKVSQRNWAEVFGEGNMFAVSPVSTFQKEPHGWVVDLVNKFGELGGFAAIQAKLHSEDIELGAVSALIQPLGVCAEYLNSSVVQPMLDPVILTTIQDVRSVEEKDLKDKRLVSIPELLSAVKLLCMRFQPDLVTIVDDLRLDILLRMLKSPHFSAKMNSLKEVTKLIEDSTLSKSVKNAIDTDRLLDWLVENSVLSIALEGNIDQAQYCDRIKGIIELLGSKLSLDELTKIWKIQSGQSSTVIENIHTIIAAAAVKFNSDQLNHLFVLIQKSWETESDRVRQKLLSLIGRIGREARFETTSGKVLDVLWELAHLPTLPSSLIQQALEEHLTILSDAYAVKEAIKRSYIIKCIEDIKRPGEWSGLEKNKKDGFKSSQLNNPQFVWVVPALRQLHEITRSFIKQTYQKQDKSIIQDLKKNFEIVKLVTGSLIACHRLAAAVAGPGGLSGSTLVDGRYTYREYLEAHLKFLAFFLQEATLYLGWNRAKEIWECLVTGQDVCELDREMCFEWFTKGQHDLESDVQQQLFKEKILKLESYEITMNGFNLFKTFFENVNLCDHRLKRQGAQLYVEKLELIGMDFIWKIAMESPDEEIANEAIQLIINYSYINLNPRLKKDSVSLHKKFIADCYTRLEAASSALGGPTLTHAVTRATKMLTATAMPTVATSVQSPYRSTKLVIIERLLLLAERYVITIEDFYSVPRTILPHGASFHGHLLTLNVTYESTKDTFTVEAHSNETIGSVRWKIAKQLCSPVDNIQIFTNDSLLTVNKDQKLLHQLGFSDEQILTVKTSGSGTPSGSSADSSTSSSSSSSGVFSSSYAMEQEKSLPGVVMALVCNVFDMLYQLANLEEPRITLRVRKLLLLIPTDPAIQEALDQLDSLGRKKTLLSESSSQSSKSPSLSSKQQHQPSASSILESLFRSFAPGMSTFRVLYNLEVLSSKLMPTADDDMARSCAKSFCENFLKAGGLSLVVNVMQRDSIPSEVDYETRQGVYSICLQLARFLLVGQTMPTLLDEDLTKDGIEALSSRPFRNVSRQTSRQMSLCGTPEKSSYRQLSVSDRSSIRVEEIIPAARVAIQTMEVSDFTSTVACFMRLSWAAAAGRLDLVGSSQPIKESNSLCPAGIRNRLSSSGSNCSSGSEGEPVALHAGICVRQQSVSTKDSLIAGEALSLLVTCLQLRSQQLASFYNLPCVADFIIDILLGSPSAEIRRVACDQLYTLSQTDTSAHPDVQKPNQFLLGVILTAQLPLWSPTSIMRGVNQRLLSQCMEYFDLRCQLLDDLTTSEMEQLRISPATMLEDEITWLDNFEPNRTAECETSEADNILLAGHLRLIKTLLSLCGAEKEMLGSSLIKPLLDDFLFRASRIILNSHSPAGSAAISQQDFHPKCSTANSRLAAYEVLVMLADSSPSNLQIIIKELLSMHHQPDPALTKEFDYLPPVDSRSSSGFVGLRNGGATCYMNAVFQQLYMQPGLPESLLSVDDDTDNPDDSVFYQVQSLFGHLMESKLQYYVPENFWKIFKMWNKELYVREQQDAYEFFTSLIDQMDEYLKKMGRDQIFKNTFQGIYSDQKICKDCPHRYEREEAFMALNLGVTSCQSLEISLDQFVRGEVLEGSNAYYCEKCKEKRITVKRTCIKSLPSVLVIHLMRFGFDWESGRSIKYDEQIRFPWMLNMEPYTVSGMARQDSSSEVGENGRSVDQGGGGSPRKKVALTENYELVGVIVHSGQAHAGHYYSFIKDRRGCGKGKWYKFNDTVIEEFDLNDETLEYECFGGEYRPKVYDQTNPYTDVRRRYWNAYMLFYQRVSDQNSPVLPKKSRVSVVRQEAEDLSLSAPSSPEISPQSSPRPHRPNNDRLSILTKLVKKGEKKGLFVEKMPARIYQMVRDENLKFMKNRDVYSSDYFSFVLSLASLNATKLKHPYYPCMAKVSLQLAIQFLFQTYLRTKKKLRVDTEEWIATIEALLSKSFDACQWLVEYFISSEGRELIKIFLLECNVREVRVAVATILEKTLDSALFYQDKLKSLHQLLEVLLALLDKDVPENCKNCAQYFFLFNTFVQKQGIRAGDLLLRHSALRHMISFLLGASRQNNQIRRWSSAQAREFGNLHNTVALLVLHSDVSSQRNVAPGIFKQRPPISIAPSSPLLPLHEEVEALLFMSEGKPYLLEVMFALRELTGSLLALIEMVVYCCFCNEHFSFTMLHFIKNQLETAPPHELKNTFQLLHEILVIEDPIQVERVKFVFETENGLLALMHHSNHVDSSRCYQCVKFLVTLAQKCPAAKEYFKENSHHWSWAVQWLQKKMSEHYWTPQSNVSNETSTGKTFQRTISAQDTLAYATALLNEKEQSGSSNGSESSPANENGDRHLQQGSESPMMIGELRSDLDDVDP

Cc1ccc(-c2nnc(C)[nH]2)c(NC(=O)CCl)c1
inactive: USP16 0.114 | USP19 0.0362 | USP24 -0.204 | USP25 -0.734 | USP28 -0.643
